Consider four molecules from PubChem BioAssay.

By inhibition is commonly meant the relative decrease from the control value, in per cent.

Assay [1] in a line: yeast TOR pathway RPL19A-GFP modulators, primary screen, cell-based, S. cerevisiae, multiplex flow cytometry (AID 1862; in the data active = percent of DMSO control GFP below about 86%;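 also: lower values mimic rapamycin by blocking the RPL19A rise seen in DMSO cells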). Particulars: S. cerevisiae RPL19A-GFP strain, flow cytometry fluorescence, 3 h; at 10 µM; stronger effect = lower value.
The nature of assay [2]: modulators of MEP2-GFP levels in yeast, primary screen, S. cerevisiae, multiplex flow cytometry (AID 1867).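 Also: median GFP channel fluorescence of barcode-gated MEP2-GFP cells measured by flow cytometry.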 Particulars: S. cerevisiae MEP2-GFP strain, 3 h, at 10 µM, stronger effect = higher value, 100% means same as DMSO wells.
Assay [3] is described as follows: modulators of CIT2-GFP expression in yeast, primary screen, S. cerevisiae, GFP fusion, multiplex flow cytometry (AID 1870;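 active = percent response above a set limit, the screen-wide mean plus 3 SD, cut at about 130% in these data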;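 also: barcoded CIT2-GFP strain pooled with four other GFP strains with rapamycin as positive control; median GFP fluorescence per well over plate mean of DMSO wells so 100% = DMSO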). As to conditions: 3 h, at 10 µM, stronger effect = higher value. A general note: Flow cytometry measures light scatter and fluorescence of single cells or particles in a stream.
Assay [4] is described as follows: modulators of LAP4-GFP expression in yeast, primary screen, S. cerevisiae, multiplex flow cytometry (AID 1873;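 active = GFP signal, as percent of the solvent control, above the screen mean plus 3 SD, about 149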). As to conditions: 3 h, at 10 µM, stronger effect = higher value.
Assay [5] is described as follows: modulators of AGP1-GFP expression in yeast TOR pathway, primary screen, cell-based, multiplex flow cytometry, S. cerevisiae (AID 1887;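 active = GFP signal above the screen-wide mean plus 3 SD, that is over about 124.5% of the solvent control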;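 also: AGP1-GFP fusion strain of S. cerevisiae within a five-strain barcoded multiplex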). As to conditions: 3 h, at 10 µM, stronger effect = higher value.
Assay [6] can be described thus: inhibitors of CD8+ T cell-vesicle binding, pilot screen, LFA-1/ICAM-1 modulator project, MLPCN validation set, flow cytometry (AID 2523;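 active = response below a set limit, under 55% cells CD8-positive and vesicle-bound, and CD8 cells' 90th-percentile brightness under 279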;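 as to vesicle binding response: mean PE anti-B7-1 fluorescence of CD8+ cells relative to row control; 100% = QL9-loaded vesicles with DMSO vehicle in the same plate row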). As to conditions: 2C mouse CD8+ T cells, at 7 µM, stronger effect = lower value; double positive events: measured here: CD8+/vesicle+ event percentage.
In assay [7] the target is Integrin beta-1 (Homo sapiens) + Integrin alpha-4 (Homo sapiens) (UniProt P13612+P05556). The assay can be described thus: inhibition of HUTS-21 binding to VLA-4, pilot screen, VLA-4 allosteric modulator project, U937 cells, HUTS-21 mAb, flow cytometry, validation set (AID 2674;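 active = inhibition above 50%, about 3 SD of the validation set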;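 also: antibody binding induced by the VLA-4 ligand LDV present at three times its Kd; 0% = LDV ligand with antibody and no compound and 100% = antibody without LDV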). As to conditions: HUTS-21 LIBS mAb binding, at 6.7 µM, stronger effect = higher value, binding induced by LDV ligand.
Chain of Integrin beta-1 (Homo sapiens) + Integrin alpha-4 (Homo sapiens) (P05556 whole entry, looked up): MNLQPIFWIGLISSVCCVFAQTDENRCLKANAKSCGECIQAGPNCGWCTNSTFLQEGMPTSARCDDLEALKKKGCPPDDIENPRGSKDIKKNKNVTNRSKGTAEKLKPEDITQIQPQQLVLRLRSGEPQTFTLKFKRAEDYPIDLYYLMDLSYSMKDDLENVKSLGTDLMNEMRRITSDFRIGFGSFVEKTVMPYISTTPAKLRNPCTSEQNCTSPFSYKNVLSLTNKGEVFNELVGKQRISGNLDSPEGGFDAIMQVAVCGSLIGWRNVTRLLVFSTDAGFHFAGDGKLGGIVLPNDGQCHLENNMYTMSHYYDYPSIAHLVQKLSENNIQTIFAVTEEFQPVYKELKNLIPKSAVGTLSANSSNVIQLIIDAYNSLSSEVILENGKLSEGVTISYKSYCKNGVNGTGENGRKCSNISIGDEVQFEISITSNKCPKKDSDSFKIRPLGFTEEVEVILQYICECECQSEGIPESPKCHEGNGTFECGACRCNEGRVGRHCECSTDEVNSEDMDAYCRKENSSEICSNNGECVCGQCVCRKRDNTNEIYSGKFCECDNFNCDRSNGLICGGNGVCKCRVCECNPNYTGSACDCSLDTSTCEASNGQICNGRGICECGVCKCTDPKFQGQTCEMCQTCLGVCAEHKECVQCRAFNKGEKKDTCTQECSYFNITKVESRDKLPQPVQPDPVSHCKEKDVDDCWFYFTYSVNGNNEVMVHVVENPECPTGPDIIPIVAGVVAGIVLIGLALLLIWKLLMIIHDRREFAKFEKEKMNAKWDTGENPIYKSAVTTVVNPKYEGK
Chain of Integrin beta-1 (Homo sapiens) + Integrin alpha-4 (Homo sapiens) (P13612 whole entry, looked up): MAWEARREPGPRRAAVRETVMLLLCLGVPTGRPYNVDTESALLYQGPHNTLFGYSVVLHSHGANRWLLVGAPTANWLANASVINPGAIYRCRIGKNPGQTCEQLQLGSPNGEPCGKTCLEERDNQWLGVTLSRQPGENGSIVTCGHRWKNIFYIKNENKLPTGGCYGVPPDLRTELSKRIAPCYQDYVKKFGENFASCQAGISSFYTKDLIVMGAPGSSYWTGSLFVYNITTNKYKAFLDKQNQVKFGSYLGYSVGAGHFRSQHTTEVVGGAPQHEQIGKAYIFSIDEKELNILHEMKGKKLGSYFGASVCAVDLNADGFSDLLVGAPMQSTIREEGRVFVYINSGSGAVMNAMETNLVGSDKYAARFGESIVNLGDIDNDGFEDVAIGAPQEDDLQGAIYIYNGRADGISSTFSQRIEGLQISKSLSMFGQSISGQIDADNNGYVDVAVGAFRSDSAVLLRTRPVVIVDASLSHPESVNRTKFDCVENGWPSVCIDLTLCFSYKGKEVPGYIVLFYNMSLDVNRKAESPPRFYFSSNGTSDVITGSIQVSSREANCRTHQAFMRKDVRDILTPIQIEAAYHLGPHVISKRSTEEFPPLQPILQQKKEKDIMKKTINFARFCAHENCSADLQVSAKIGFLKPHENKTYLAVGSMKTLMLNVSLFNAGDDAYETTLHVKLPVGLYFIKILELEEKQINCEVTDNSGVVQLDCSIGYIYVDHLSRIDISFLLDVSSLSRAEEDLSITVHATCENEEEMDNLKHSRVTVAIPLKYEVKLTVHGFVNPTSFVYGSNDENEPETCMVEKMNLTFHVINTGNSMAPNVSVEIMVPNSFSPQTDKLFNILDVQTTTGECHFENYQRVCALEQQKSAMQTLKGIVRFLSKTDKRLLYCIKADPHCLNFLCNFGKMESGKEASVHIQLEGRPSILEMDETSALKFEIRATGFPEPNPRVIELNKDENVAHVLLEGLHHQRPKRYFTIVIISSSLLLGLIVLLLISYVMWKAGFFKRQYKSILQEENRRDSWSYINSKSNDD

The nature of assay [8]: superoxide lowering in aged yeast cells, pilot screen, validation compound set (AID 2706;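 active = superoxide response below 65% of plate, a cut near 3 SD across the whole screen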;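 also: yeast exposed to compound for one week at 30 degrees C before staining; 100% = mean of all compound wells on the same plate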). As to conditions: S. cerevisiae aging, superoxide DHE fluorescence; at 10 µM; stronger effect = lower value.
Assay [9] deals with Beta-adrenergic receptor kinase 1 (Homo sapiens) (UniProt P25098). In words: GRK2 binders displacing RNA aptamer, biochemical, validation, human GRK2, bead flow cytometry (AID 488806;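 active = aptamer binding inhibition above 30%, about 3 SD of noise from non-fluorescent compounds; inactive = inhibition at or below 30%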). Particulars: bead-bound GRK2, FAM-aptamer displacement, at 10 µM, stronger effect = higher value.
Chain of Beta-adrenergic receptor kinase 1 (Homo sapiens) (P25098 whole entry, looked up): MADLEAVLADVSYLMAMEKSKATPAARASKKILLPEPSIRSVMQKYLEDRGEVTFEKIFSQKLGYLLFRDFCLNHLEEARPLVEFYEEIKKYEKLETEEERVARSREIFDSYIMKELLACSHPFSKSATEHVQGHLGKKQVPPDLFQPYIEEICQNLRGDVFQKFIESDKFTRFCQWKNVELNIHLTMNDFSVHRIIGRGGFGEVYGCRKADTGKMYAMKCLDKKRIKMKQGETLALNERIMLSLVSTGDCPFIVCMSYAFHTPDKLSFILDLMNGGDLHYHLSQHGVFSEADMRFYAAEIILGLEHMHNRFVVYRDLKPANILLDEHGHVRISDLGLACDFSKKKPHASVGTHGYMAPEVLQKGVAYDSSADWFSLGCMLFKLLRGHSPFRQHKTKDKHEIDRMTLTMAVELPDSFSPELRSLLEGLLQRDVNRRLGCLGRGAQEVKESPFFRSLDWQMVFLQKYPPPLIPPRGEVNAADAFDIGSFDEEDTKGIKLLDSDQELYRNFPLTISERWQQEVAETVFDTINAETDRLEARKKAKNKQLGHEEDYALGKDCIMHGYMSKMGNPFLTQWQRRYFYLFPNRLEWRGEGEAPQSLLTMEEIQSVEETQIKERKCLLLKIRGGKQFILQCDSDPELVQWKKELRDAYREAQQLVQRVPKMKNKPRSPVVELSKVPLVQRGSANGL
The target of assay [10] is Beta-2 adrenergic receptor (Homo sapiens) (UniProt P07550). The assay can be described thus: beta2AR agonists driving receptor internalization, pilot screen, cell-based, FAP fluorogen, flow cytometry, validation set (AID 504459;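 active = percent response above 42, roughly 3 SD of non-fluorescent test compounds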;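 also: agonist-driven loss of surface beta2AR via internalization measured by FAP dye flow cytometry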). As to conditions: Am2.2-beta2AR cells, FAP surface receptor flow cytometry; at 10 µM; stronger effect = higher value.
Chain of Beta-2 adrenergic receptor (Homo sapiens) (P07550 whole entry, looked up): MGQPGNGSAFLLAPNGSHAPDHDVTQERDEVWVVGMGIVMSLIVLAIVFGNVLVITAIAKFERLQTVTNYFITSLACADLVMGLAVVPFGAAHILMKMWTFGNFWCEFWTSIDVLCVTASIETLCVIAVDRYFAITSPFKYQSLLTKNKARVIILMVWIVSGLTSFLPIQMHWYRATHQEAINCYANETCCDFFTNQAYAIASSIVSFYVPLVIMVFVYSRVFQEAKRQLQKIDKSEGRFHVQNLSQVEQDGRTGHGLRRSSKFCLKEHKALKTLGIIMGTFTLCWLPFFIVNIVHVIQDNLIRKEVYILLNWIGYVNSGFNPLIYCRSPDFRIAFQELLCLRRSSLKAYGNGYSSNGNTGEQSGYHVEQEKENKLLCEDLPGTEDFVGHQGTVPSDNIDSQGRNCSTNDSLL
Assay [11] has as its target AP-2 complex subunit beta (Homo sapiens) (UniProt P63010). The assay can be described thus: inhibitors of arrestin peptide binding to AP2, pilot screen, biochemical, validation set, GST-AP2 beads, flow cytometry (AID 504541;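 active = inhibition above 54%, about 3 SD of non-fluorescent compounds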;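 also: AP2 carries R879A mutation and is captured from E. coli lysate; bead-bound FITC arrestin peptide fluorescence measuring arrestin peptide binding to AP2; 0% = DMSO wells and 100% = excess unlabeled arrestin peptide control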). As to conditions: FITC arrestin peptide, at 10 µM, stronger effect = higher value, AP2 beta2 appendage fragment, R879A mutant.
Assay [12] in a line: yeast V-ATPase proton transport modulators, S. cerevisiae, pHLuorin, HTS validation (AID 504600; in the data active = response above about 15%;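 also: plate controls were DMSO for no effect and reference compound for full effect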). As to conditions: S. cerevisiae pHLuorin cytosolic pH, at 10 µM, stronger effect = higher value.
In assay [13] the test system is anti-desmoglein-3 scFv antibody binding to human DSG3. In words: inhibitors of anti-DSG3 scFv binding to DSG3, pilot screen, biochemical, validation compound set, bead-based, flow cytometry (AID 588368;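 active = binding below the plate cutoff, the plate median minus 3 SD, with a reading above zero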;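 also: signal is the median channel fluorescence of bead-bound GFP antibody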). As to conditions: Protein G beads, DSG3-Fc, scFv-GFP binding, at 10 µM, stronger effect = lower value.
Assay [14] can be described thus: inhibitors of fungal efflux pumps CDR1, CDR2, MDR1, pilot screen, validation compound set, multiplex, phenotypic (AID 588506;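 active = efflux inhibition above 0.42, the validation set average plus 4 SD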;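 also: Nile Red retained in cells so higher fluorescence means more efflux inhibition; 0 = negative control wells and 1 = enniatin B 25 µM full block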). Particulars: S. cerevisiae pump-expressing triplex, Nile Red efflux flow cytometry; at 10 µM; stronger effect = higher value; the pumps come from Candida albicans.
The target in assay [15] is ATP-binding cassette sub-family B member 6 (Homo sapiens) (UniProt Q9NP58). The assay can be described thus: ABCB6 transporter inhibitors, pilot screen, K562-ABCB6 cells, flow cytometry, validation set (AID 588550;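 active = inhibition above the screen-wide mean plus 3 SD, about 51%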;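 also: 0% = DMSO wells and 100% = benzethonium chloride 70 µM positive control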). Particulars: K562-ABCB6 porphyrin accumulation, 1 h, at 10 µM, stronger effect = higher value.
Chain of ATP-binding cassette sub-family B member 6 (Homo sapiens) (Q9NP58 whole entry, looked up): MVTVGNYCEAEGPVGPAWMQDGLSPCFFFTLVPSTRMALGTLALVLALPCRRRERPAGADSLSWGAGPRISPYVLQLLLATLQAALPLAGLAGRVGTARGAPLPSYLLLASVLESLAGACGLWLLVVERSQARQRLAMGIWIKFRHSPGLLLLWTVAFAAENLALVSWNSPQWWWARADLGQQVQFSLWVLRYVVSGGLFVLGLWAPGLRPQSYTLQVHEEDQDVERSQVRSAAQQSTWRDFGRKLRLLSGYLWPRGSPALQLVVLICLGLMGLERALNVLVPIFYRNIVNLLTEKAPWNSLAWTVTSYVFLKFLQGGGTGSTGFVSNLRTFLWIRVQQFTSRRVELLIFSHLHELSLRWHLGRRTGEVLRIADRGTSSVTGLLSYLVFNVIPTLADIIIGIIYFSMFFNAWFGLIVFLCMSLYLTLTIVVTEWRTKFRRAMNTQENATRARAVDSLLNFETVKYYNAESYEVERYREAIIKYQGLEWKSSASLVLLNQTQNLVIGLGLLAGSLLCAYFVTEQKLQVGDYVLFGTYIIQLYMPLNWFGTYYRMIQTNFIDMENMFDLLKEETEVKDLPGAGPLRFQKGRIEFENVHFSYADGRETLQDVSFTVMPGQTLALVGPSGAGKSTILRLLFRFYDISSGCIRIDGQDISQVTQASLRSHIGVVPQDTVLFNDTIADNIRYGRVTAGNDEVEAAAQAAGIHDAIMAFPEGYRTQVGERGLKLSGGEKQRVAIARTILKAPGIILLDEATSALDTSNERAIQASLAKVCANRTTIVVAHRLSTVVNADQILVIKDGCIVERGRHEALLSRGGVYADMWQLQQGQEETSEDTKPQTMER
Assay [16] in a line: promoters of myeloid differentiation in arrested cells, primary screen, cell-based, GFP/MAC1 double positive, flow cytometry, validation set (AID 588685;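 active = differentiation response of at least 50%, scaled between solvent and reference control, from cells with both markers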;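 also: compound exposure lasts four days before antibody staining and flow analysis; 0% = DMSO wells and 100% = 5 µM fulvestrant positive control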). Particulars: ER-HoxA9 marrow cells, stronger effect = higher value, normalized: vehicle 0, fulvestrant 100.

Records with an inconclusive call do not appear. Calls of active or inactive are those of the source.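 The calls were made as follows, unless noted: active = GFP response, as percent of the DMSO control, above the screen-wide mean plus 3 SD, about 139; inconclusive = no response measured because the compound's own fluorescence interfered; inactive = the rest.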

Chain of AP-2 complex subunit beta (Homo sapiens) (P63010 whole entry, looked up, the tested form may be a part, one chain of several): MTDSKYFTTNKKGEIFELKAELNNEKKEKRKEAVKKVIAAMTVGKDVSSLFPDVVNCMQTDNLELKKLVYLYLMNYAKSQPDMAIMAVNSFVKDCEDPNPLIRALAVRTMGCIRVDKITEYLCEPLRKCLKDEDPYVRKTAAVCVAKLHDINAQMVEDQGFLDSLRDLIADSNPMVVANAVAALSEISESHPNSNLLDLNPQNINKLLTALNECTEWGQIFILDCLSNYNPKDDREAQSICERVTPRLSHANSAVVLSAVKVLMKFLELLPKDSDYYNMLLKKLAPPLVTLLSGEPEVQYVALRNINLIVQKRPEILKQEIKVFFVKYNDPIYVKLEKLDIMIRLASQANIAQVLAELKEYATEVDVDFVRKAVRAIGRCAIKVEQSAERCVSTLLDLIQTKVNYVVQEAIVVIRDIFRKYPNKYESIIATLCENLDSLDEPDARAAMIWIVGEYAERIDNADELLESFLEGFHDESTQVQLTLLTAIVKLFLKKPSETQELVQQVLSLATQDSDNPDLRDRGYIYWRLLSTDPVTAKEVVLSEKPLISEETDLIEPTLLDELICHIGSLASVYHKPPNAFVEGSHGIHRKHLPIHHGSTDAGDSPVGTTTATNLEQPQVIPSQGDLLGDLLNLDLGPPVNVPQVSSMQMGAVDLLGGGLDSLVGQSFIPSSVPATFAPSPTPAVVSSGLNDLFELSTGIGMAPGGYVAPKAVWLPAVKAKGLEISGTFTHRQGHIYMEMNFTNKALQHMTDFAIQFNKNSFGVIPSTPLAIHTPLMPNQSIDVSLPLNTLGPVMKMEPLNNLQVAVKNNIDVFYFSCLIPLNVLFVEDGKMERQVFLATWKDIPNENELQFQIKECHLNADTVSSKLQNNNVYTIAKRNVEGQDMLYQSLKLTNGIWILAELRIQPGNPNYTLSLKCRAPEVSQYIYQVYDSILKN

As for `COc1ccc(C2C3=C(CC(C)(C)CC3=O)N(C)C3=C2C(=O)CC(C)(C)C3)cc1`, the percent of DMSO control GFP in [1] was 101% (inactive). Moreover, the GFP response vs DMSO is 99.6% (inactive) in assay [2] and 110% (inactive) in assay [4]. In assay [3], the percent response of DMSO control is 88% (inactive). For the same molecule, the GFP response, % of DMSO in assay [5] is 118% (inactive). The molecule also showed a double positive events in assay [6] of 62.6%. Moreover, the vesicle binding response in assay [6] was 173% (inactive). The inhibition in assay [7] is 4.84% (inactive); in [11], 2.92% (inactive); in assay [15] it was 3% (inactive). Moreover, in [8], the superoxide response (% of plate) was 104% (inactive). For the same molecule, the aptamer binding inhibition in [9] was 5% (inactive). Besides, the response in [10] was -20.5% (inactive); in assay [12] it was -12.8% (inactive). The binding (% of control) in assay [13] is 100% (inactive). The efflux inhibition (fraction of control) in assay [14] was -0.09 (inactive). Further, in assay [16], the differentiation response is 3.88% (inactive).
As for `CCn1ccnc1CN(C)Cc1cn(-c2cccc(C)c2)nc1-c1cccc(F)c1`, in [1], the percent of DMSO control GFP was 104% (inactive). Besides, the GFP response vs DMSO in assay [2] was 95.6% (inactive); in [4], 92.6% (inactive). The percent response of DMSO control in assay [3] is 108% (inactive). Also, the GFP response, % of DMSO in [5] is 104% (inactive). For the same molecule, the double positive events in assay [6] was determined as 63.6%. The vesicle binding response in assay [6] is 145% (inactive). Further, the inhibition in assay [7] is -7.79% (inactive); in [11], -10.8% (inactive); in [15], 21% (inactive). Besides, the superoxide response (% of plate) in assay [8] is 102% (inactive). In addition, in assay [9], the aptamer binding inhibition is 4% (inactive). For the same molecule, the values for the response in assay [10] and in [12] were -10.5% (inactive) and 3.23% (inactive), respectively. In assay [13], the binding (% of control) is 105% (inactive). Further, the efflux inhibition (fraction of control) in [14] was 0.11 (inactive). Besides, the differentiation response in assay [16] was -14.8% (inactive).
Regarding `CC1(C)CC(=O)c2cnc(NC(=O)C3CCCC3)nc2C1`, the percent of DMSO control GFP in [1] was 105% (inactive). For the same molecule, the GFP response vs DMSO in assay [2] is 96.2% (inactive); in [4], 80.8% (inactive). The percent response of DMSO control in [3] was 109% (inactive). Further, in assay [5], the GFP response, % of DMSO was 96.5% (inactive). In assay [6], the double positive events came to 61%. For the same molecule, in [6], the vesicle binding response was 442% (inactive). Moreover, the values for the inhibition in assay [7], in [11] and in assay [15] were 4.73% (inactive), -7.26% (inactive) and -50% (inactive), respectively. In addition, in assay [8], the superoxide response (% of plate) is 95.1% (inactive). Moreover, the aptamer binding inhibition in [9] was 6% (inactive). The response in assay [10] is -15.9% (inactive); in assay [12], -0.99% (inactive). Also, the binding (% of control) in [13] was 96.1% (inactive). The efflux inhibition (fraction of control) in assay [14] was 0.36 (inactive). The differentiation response in [16] was 10% (inactive).
For the molecule `O=C(NC1CCCCC1)c1cc2nc(-c3ccco3)cc(C(F)(F)F)n2n1`, the percent of DMSO control GFP in assay [1] was 89.5% (inactive). The GFP response vs DMSO in assay [2] was 106% (inactive); in assay [4], 78.7% (inactive). Also, the percent response of DMSO control in [3] is 102% (inactive). Further, the GFP response, % of DMSO in assay [5] is 88.2% (inactive). The double positive events in assay [6] is 43.2%. Moreover, in assay [6], the vesicle binding response is 158% (inactive). Besides, the inhibition in assay [7] is -1.3% (inactive); in assay [11], 1.72% (inactive); in assay [15] it was 9% (inactive). The superoxide response (% of plate) in [8] is 111% (inactive). Besides, the aptamer binding inhibition in assay [9] was 0% (inactive). Moreover, the response was -19.4% (inactive) in assay [10] and 8.07% (inactive) in [12]. In assay [13], the binding (% of control) was 107% (inactive). The efflux inhibition (fraction of control) in [14] is 0.09 (inactive). The differentiation response in assay [16] was 20.5% (inactive).
